The panel holds about 83,000 compounds, 20% with a hit somewhere; the sample as a whole holds those more often.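 Negative percent growth values reflect cell death: -40 means 40% of the cells present at the start died, and -100 means all died.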 Activity calls are given as the source filed them. The calls were made as follows: active = growth percent below 10; inactive = the rest.
These compounds were tested on K-562 leukemia (assay: NCI-60 one-dose screen, 48 h (100 = growth as untreated, 0 = no growth, -100 = all killed)). Conditions: 10 µM unless noted.

| SMILES | growth |
| --- | --- |
| Fc1ccc(C2=NN(c3ccccc3)C(c3sc(N(CCCl)CCCl)nc3Cl)C2)cc1 (stereo not given) | 69.8% (inactive) |
| CC[C@H](C)[C@H](NC(=O)Nc1ccccc1)C(=O)N(C)[C@H](C[C@@H](OC(C)=O)c1nc(C(=O)N[C@@H](Cc2ccccc2)C[C@H](C)C(=O)OC)cs1)C(C)C | 15.7% (inactive) |
| c1ccc(CCN2CCCCC2Cc2ccccc2)cc1 (stereo not given) | 101% (inactive) |
| CC(=O)O[C@H]1CCC2(C)C(=CCC3C2CCC2(C)/C(=N/OC(=O)c4ccc(N(CCCl)CCCl)cc4)CCC32)C1 (stereo not given in full) | 5% (active) |
| O=[As]c1ccc(C(=O)c2ccc(Oc3ccccc3)cc2)cc1 (stereo not given) | -17.8% (active) |
| O=[N+]([O-])c1cc([N+](=O)[O-])c(Cl)c(Cl)c1Cl | 13% (inactive) |
| Cc1cc(NC(=O)NCCOc2ccc(N3C(N)=NC(N)=NC3(C)C)cc2Cl)ccc1S(=O)(=O)F | 13% (inactive) |
| COc1ccc2c(c1)NC1=C(C(=O)OC1)C2c1cc(OC)c(OC)c(OC)c1 (stereo not given) | 7.31% (active) |
| CC(C)(O)/C=C/C(=O)[C@](C)(O)[C@H]1[C@H](O)C[C@@]2(C)[C@@H]3CC=C4[C@@H](C=C(O)C(=O)C4(C)C)[C@]3(C)C(=O)C[C@]12C | -32.4% (active) |
| C[C@]12CCc3sc(-c4ccc(Cl)cc4)nc3C1=CC[C@@H]1[C@@H]2CC[C@]2(C)C(=O)CC[C@@H]12 | 7.44% (active) |
| C=CCC1(CC)C(=O)NC(=S)NC1=O | 95.5% (inactive) |
| NC(Cc1ccc2c(c1)OCO2)c1ccc2c(c1)OCO2 (stereo not given) | 96.5% (inactive) |
| O=C(CF)N(O)c1ccc(/C=C/c2ccccc2)cc1 | 45.4% (inactive) |
| COc1ccc(/C=C(/C(=O)N2CCCC2)c2cc(OC)c(OC)c(OC)c2)cc1N | 16.1% (inactive) |
| Nc1nc(N)c(-c2ccc(Cl)c(Cl)c2)c(/C=C/c2ccc(S(=O)(=O)F)cc2)n1 | 53.4% (inactive) |
| Nc1c(Br)cc([N+](=O)[O-])cc1[N+](=O)[O-] | 104% (inactive) |
| Oc1ccc(O)c2c1C1(Cl)C(Cl)=C(Cl)C2(Cl)C1(Cl)Cl | 27.5% (inactive) |
| CN(C)P1(N(C)C)=NP(N(C)C)(N(C)C)=NP(N(C)C)(N(C)C)=N1 | 102% (inactive) |

| SMILES | growth |
| --- | --- |
| CCCCNCCc1ccccn1 | 90.4% (inactive) |
| NC(=O)SCC(=O)Nc1ccc([As](=O)(O)O)cc1 | 75.5% (inactive) |
| C[C@]12CC[C@H]3[C@@H](C[C@@H]4N=C(c5ccc(O)cc5)S[C@@]45C[C@H](O)CC[C@]35C)[C@@H]1CC[C@@H]2O | 13.9% (inactive) |
| CC1(C)N=C(N)N=C(N)N1c1ccc(CCCCc2ccc(S(=O)(=O)F)cc2)cc1 | 19.7% (inactive) |
| Nc1c(Br)cc2c3c(cccc13)-c1ccccc1-2 | 38.3% (inactive) |
| COc1cc2c(cc1OC)CN(C)C(C)C2 (stereo not given) | 101% (inactive) |
| CC(C)C1c2ccc(O)cc2Oc2nc(N)c(C#N)c(N)c21 (stereo not given) | 92.5% (inactive) |
| c1ccc2nc(OCCN3CC3)ccc2c1 | 26.8% (inactive) |
| CC1(C)N=C(N)N=C(N)N1c1ccc(CNC(=O)Nc2ccc(S(=O)(=O)F)c(Cl)c2)c(Cl)c1 | 16.4% (inactive) |
| c1ccc(-c2ccc3ccccc3[o+]2)cc1 | 101% (inactive) |
| CSc1ccccc1NP1(=O)OCC(C)([N+](=O)[O-])CO1 (stereo not given) | 75.4% (inactive) |
| C[CH2][Pb]([CH2]C)([CH2]C)[O]C(=O)COc1ccccc1 | 4.92% (active) |
| COc1ccc(/C=C\c2cc(OC)c(OC)c(OC)c2)cc1N/C=C\C(=O)c1c[nH]c2ccccc12 | 13.7% (inactive) |
| CCCC(C)(C)c1ccc2c(c1)OC(C)(C)[C@@H]1CC=C(C)C[C@@H]21 | 92.3% (inactive) |
| OC1(c2ccc(Cl)cc2Cl)c2ccccc2C2=NCCN21 (stereo not given) | 81.1% (inactive) |
| CC1(CF)NC(=O)NC1=O (stereo not given) | 107% (inactive) |
| O=C(Nc1ccc(S(=O)(=O)F)cc1)Oc1ccccc1 | 100% (inactive) |
